Measured potencies and affinities stand elsewhere.
Tests used:
Klebsiella pneumoniae = conditions: Concentration 20 uM; ASSAY_TEST Inhibition of Bacterial Growth; detection method Absorption (OD600); MEDIA CAMHB; plate type 384well; NBS; CORNING #3640; time 18 hr
Candida albicans = conditions: 20 µM
Cryptococcus neoformans = conditions: Concentration 20 uM; ASSAY_TEST Inhibition of Fungal Growth; detection method Resazurin; Absorption (OD600-OD570); plate type 384well; NBS; CORNING #3640

| SMILES | Inhibition (Klebsiella pneumoniae) | Inhibition (Candida albicans) | Inhibition (Cryptococcus neoformans) |
| --- | --- | --- | --- |
| Cc1ccc(C)c(OCCCC(C)(C)C(=O)O)c1 [GEMFIBROZIL] | 7.25% | 8.15% | -1.55% |
| CCN(CC)CCOc1ccc(C(=C(Cl)c2ccccc2)c2ccccc2)cc1.O=C(O)CC(O)(CC(=O)O)C(=O)O [CLOMIPHENE CITRATE] | 12.13% | 7.1% | -20.85% |
| CN1CCN(CC/C=C2/c3ccccc3Sc3ccc(S(=O)(=O)N(C)C)cc32)CC1 [THIOTHIXENE] | 0.07% | 2.99% | -5.03% |
| CC(=O)OCC(CCn1cnc2cnc(N)nc21)COC(C)=O [FAMCICLOVIR] | 11.51% | 2.72% | -0.79% |
| CNCCCN1c2ccccc2CCc2ccccc21.Cl [DESIPRAMINE HYDROCHLORIDE] | 6.09% | 2.92% |  |
| CC1CNc2c(cccc2S(=O)(=O)N[C@@H](CCCNC(=N)N)C(=O)N2CC[C@@H](C)C[C@@H]2C(=O)O)C1 (some centres not stated) [ARGATROBAN] | 8.18% | 4.39% | -2.44% |
| OCCN1C[C@H](O)[C@@H](O)[C@H](O)[C@H]1CO [MIGLITOL] | 11.67% | 2.16% | 1.09% |
| CC(Cc1ccccc1)(NC(=O)CN)c1ccccc1.Cl (configuration not stated) [REMACEMIDE HYDROCHLORIDE] | 8.63% | 4.18% | -7.79% |
| CC(C(=O)O)c1cccc(C(=O)c2ccccc2)c1 (configuration not stated) [KETOPROFEN] | 8.94% | 5.45% | -5.87% |
| O=C1CCC(N2C(=O)c3ccccc3C2=O)C(=O)N1 (configuration not stated) [THALIDOMIDE] | 3.28% | 3.62% | -0.8% |
| COCC1=C(C(=O)OC(C)OC(=O)OC(C)C)N2C(=O)[C@@H](NC(=O)/C(=N\OC)c3csc(N)n3)[C@H]2SC1 (some centres not stated) [CEFPODOXIME PROXETIL] | 5.41% | 4.56% | 0.11% |
| CC1CCN(CCCC(=O)c2ccc(F)cc2)CC1.Cl | 24.05% | 2.99% | -4.29% |
| CCOC(=O)N1CCC(=C2c3ccc(Cl)cc3CCc3cccnc32)CC1 [LORATADINE] | 12.62% | 2.41% | -7.17% |
| CC(C)(C)NCC(O)c1ccc(O)c(CO)c1.CC(C)(C)NCC(O)c1ccc(O)c(CO)c1.O=S(=O)(O)O (configuration not stated) [ALBUTEROL SULFATE] | 17.78% | 3.1% | -3.67% |
| O=C([O-])c1cc(=O)c2c(OCC(O)COc3cccc4oc(C(=O)[O-])cc(=O)c34)cccc2o1.[Na+].[Na+] [CROMOLYN SODIUM] | 6.64% | 2.62% | 0.69% |
| C=C[C@H]1CN2CC[C@H]1C[C@@H]2[C@@H](O)c1ccnc2ccc(OC)cc12 [QUINIDINE] | 12.62% | -0.46% |  |
| C[C@@H]1C[C@H]2[C@@H]3CCC4=CC(=O)C=C[C@]4(C)[C@@]3(F)[C@@H](O)C[C@]2(C)[C@H]1C(=O)CO [DESOXIMETASONE] | 9.74% | 2.64% | 2.06% |
| O=C1c2c(O)cc(O)cc2O[C@H](c2ccc(O)c(O)c2)[C@H]1O [(+)-TAXIFOLIN] | 12.56% | 3.72% | -3.68% |
| CC(C)c1nc(CN(C)C(=O)N[C@H](C(=O)N[C@@H](Cc2ccccc2)C[C@H](O)[C@H](Cc2ccccc2)NC(=O)OCc2cncs2)C(C)C)cs1 [RITONAVIR] | 14.84% | 1.82% | -5.87% |
| CC(C)(S)C(N)C(=O)O (stereo not drawn) [DL-PENICILLAMINE] | 8.23% | 3.66% | -9.16% |
| CN(C)CCCN1c2ccccc2Sc2ccc(Cl)cc21.Cl [CHLORPROMAZINE HYDROCHLORIDE] | 12.47% | 0.59% | 2.71% |
| C[C@@H]1CN(CCCn2c3ccccc3c3ccccc32)C[C@H](C)N1.Cl.O | -0.67% | 0.45% | 2.04% |
| CC(=O)Nc1nnc(S(N)(=O)=O)s1 [ACETAZOLAMIDE] | 10.3% | 4.56% | -2.97% |
| CC=CC(=O)N(CC)c1ccccc1C | 0.87% | 0.3% | -7.28% |
| O=C1[C@H](CC[C@H](O)c2ccc(F)cc2)[C@@H](c2ccc(O)cc2)N1c1ccc(F)cc1 [EZETIMIBE] | 2.21% | -1% | -1.78% |
| CC1(C)O[C@@H]2[C@@H](CO[C@@]3(COS(N)(=O)=O)OC(C)(C)O[C@@H]23)O1 [TOPIRAMATE] | 6.32% | 2.83% | -6.94% |
| CNCCCC12CCC(c3ccccc31)c1ccccc12.Cl [MAPROTILINE HYDROCHLORIDE] | 10.44% | 3.58% | -10.89% |
| COc1ccc2cc(CCC(C)=O)ccc2c1 [NABUMETONE] | 8.45% | 5.24% | -7.4% |

| SMILES | Inhibition (Klebsiella pneumoniae) | Inhibition (Candida albicans) | Inhibition (Cryptococcus neoformans) |
| --- | --- | --- | --- |
| CC(=O)C1(O)CCC2C3CC(C)C4=CC(=O)C=CC4(C)C3(F)C(O)CC21C (configuration not stated) | 4.1% | 2.21% | -3.1% |
| CC(=O)NCCCCCCNC(C)=O [HEXAMETHYLENEBISACETAMIDE] | 1.97% | 0.48% | -6.53% |
| COc1cc2nc(N(C)CCCNC(=O)C3CCCO3)nc(N)c2cc1OC (configuration not stated) [ALFUZOSIN] | -2.08% | -0.8% | -5.01% |
| C#C[C@]1(O)CC[C@H]2[C@@H]3CCc4cc(OC)ccc4[C@H]3CC[C@@]21C [MESTRANOL] | 4.28% | 4.15% | -7.53% |
| CCCSc1ccc2[nH]c(NC(=O)OC)nc2c1 [ALBENDAZOLE] | 3.18% | 2.62% | 42.52% |
| Cl.O=C(NCC1CCCCN1)c1cc(OCC(F)(F)F)ccc1OCC(F)(F)F (configuration not stated) | 7.49% | 3.33% | -9.22% |
| O=C(O)COCCN1CCN([C@H](c2ccccc2)c2ccc(Cl)cc2)CC1 [LEVOCETIRIZINE] | 20.22% | 0.53% | 0.71% |
| Cl.O[C@@H](c1cc(C(F)(F)F)nc2c(C(F)(F)F)cccc12)[C@H]1CCCCN1 | 14.04% | 5.35% |  |
| CC1(C)S[C@@H]2[C@H](/N=C/N3CCCCCC3)C(=O)N2[C@H]1C(=O)O [AMDINOCILLIN] | 18.13% | 4.08% | -5.88% |
| CCCCC(=O)OC1(C(=O)CO)CCC2C3CCC4=CC(=O)CCC4(C)C3C(O)CC21C (configuration not stated) | 9.82% | 3.16% | -1.86% |
| CC(C)NCC(O)c1cc(O)cc(O)c1 (configuration not stated) [METAPROTERENOL] | 7.02% | 1.29% | 0.32% |
| CC[C@]1(O)C[C@@H]2CN(CCc3c([nH]c4ccccc34)[C@@](C(=O)OC)(c3cc4c(cc3OC)N(C=O)[C@H]3[C@@](O)(C(=O)OC)[C@H](OC(C)=O)[C@]5(CC)C=CCN6CC[C@]43[C@@H]65)C2)C1.O=S(=O)(O)O | 3.74% | 2.01% | -7.42% |
| O=C(CCNNC(=O)c1ccncc1)NCc1ccccc1 [NIALAMIDE] | 13.86% | 4.06% | -3.3% |
| NC(Cc1cc(I)c(Oc2ccc(O)c(I)c2)c(I)c1)C(=O)O (configuration not stated) [RATHYRONINE] | 9.96% | 2.19% | -1.85% |
| CCOC(=O)c1ccc(OC(=O)CCCCCN=C(N)N)cc1.CS(=O)(=O)O | 15.95% | 3.2% | -7.27% |
| CCC(=O)O[C@]1(C(=O)CCl)[C@@H](C)C[C@H]2[C@@H]3CCC4=CC(=O)C=C[C@]4(C)[C@@]3(F)[C@@H](O)C[C@@]21C [CLOBETASOL PROPIONATE] | -2.85% | 0.73% | 4.34% |
| CC(=O)OCC(=O)[C@@]1(O)CC[C@H]2[C@@H]3C[C@H](C)C4=CC(=O)C=C[C@]4(C)[C@H]3[C@@H](O)C[C@@]21C [METHYLPREDNISOLONE ACETATE] | 10.69% | -0.69% | -0.41% |
| CC[C@@H]1C(=O)OC[C@@H]1Cc1cncn1C.Cl [PILOCARPINE HYDROCHLORIDE] | 13.79% | 2.29% | -1.97% |
| CC(C)NCC(O)COc1ccc(CCOCC2CC2)cc1.Cl (configuration not stated) [BETAXOLOL HYDROCHLORIDE] | 15.59% | 2.88% | -9.53% |
| O=c1c(O[C@@H]2O[C@H](CO)[C@H](O)[C@H](O)[C@H]2O)c(-c2ccc(O)c(O)c2)oc2cc(O)cc(O)c12 [HYPEROSIDE] | 17.1% | 1.21% | -13.27% |
| CCCCC(=O)N(Cc1ccc(-c2ccccc2-c2nnn[nH]2)cc1)[C@H](C(=O)O)C(C)C | 7.53% | 3.96% | -1.97% |
| O.OC[C@H]1O[C@@H](n2cnc3c(NC4CCCC4)nc(Cl)nc32)[C@@H](O)C1O (some centres not stated) | 3.81% | 1.81% | -4.95% |
| CS(=O)(=O)c1ccc(-c2cc(Br)sc2-c2ccc(F)cc2)cc1 [DUP-697] | 2.25% | 5.12% | -8.07% |
| CCC(CO)NCCNC(CC)CO (configuration not stated) | 10.98% | 2.36% | -1.69% |
| COc1ccc2[nH]c([S+]([O-])Cc3ncc(C)c(OC)c3C)nc2c1 (configuration not stated) [OMEPRAZOLE] | 7.63% | 27% | -26.65% |
| C=C1/C(=C\C=C2/CCC[C@]3(C)[C@@H]([C@H](C)CCCC(C)(C)O)CC[C@@H]23)C[C@@H](O)C[C@@H]1O [CALCITRIOL] | 21.35% | 2.06% | -8.66% |
| Nc1nc(N)nc(-c2cc(Cl)ccc2Cl)n1.O=C(O)/C=C\C(=O)O [IRSOGLADINE MALEATE] | 5.85% | 2.42% | -1.72% |

Reference: ChEMBL document CHEMBL4513141, “CO-ADD screening of NIH (USA) - Clinical Collection” (2021)
